Data as given in PubChem BioAssay (NCI).
About 83,000 compounds went through this panel and 20% of them were active in at least one assay; those are over-represented in the sample as a whole.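 Cell lines were cultured in 96-well plates, exposed to a single compound concentration, and assessed for percent growth 48 hours later.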 Values without a mark were called inactive. The source made the active and inactive calls. Rule for the calls: active = growth percent below 10; inactive = the rest.

Legend:
Test in all cases: NCI-60 one-dose screen, 48 h (100 = growth as untreated, 0 = no growth, -100 = all killed)
HCT-15 colon = settings: 10 µM unless noted
HT29 colon = settings: 10 µM unless noted
U251 CNS = settings: 10 µM unless noted
PC-3 prostate = settings: 10 µM unless noted
SK-MEL-5 melanoma = settings: 10 µM unless noted
UACC-62 melanoma = settings: 10 µM unless noted
SK-MEL-28 melanoma = settings: 10 µM unless noted
SK-MEL-2 melanoma = settings: 10 µM unless noted
EKVX NSCLC = settings: 10 µM unless noted
SN12C renal = settings: 10 µM unless noted
UO-31 renal = settings: 10 µM unless noted
TK-10 renal = settings: 10 µM unless noted
ACHN renal = settings: 10 µM unless noted
CAKI-1 renal = settings: 10 µM unless noted
A498 renal = settings: 10 µM unless noted
MOLT-4 leukemia = settings: 10 µM unless noted
LOX IMVI melanoma = settings: 10 µM unless noted
CCRF-CEM leukemia = settings: 10 µM unless noted
SNB-75 CNS = settings: 10 µM
SNB-19 CNS = settings: 10 µM unless noted

| SMILES | growth (HCT-15 colon) | growth (HT29 colon) | growth (U251 CNS) | growth (PC-3 prostate) | growth (SK-MEL-5 melanoma) | growth (UACC-62 melanoma) | growth (SK-MEL-28 melanoma) | growth (SK-MEL-2 melanoma) | growth (EKVX NSCLC) | growth (SN12C renal) | growth (UO-31 renal) | growth (TK-10 renal) | growth (ACHN renal) | growth (CAKI-1 renal) | growth (A498 renal) | growth (MOLT-4 leukemia) | growth (LOX IMVI melanoma) | growth (CCRF-CEM leukemia) | growth (SNB-75 CNS) [%] | growth (SNB-19 CNS) [%] |
| --- | --- | --- | --- | --- | --- | --- | --- | --- | --- | --- | --- | --- | --- | --- | --- | --- | --- | --- | --- | --- |
| Clc1cc(Cl)c2nc(-c3ccc(-c4ccc(/C=N/NC5=NCCN5)cc4)s3)cn2c1 | 38% | 35% | 87.2% | 76.5% | 88% | 98.8% | 99.7% | 106% | 80.8% | 92.5% | 72% | 110% | 105% | 91.9% | 38% | 73% |  |  |  |  |
| C=C1C(=O)O[C@H]2[C@H]1CC/C(Cn1cc(-c3cccc(Cl)c3)nn1)=C\CC[C@@]1(C)O[C@@H]21 | -72.3% (active) | -56.3% (active) | -71.1% (active) | -59.1% (active) | -52.6% (active) |  |  | -40.8% (active) | -18.4% (active) | -37.1% (active) | -95.4% (active) | -97.1% (active) | -89% (active) | -82.2% (active) | -26.2% (active) | -18.6% (active) | -91.1% (active) | -40.8% (active) |  |  |
| C=C(C)[C@@H]1C[C@@H]2Cc3cc(Cl)ccc3N1O2 | 97.9% |  | 94.5% | 96.5% | 95.8% | 94.9% | 108% | 130% | 84.7% | 102% | 100% | 129% | 99% | 95.9% | 96.3% |  | 99.3% | -70.8% (active) | 99.2 | 105 |
| NC(=S)N/N=C1\CCCC(C(F)(F)F)C1 (centres undefined) | 90.5% |  | 107% | 69.6% | 116% | 100% | 111% | 102% | 84.7% | 85.1% | 64.8% | 112% | 91.8% | 87.5% | 128% | 74.5% | 78% | 45.5% | 87.3 | 100 |
| C=C[C@@H]1C[C@@H]2Cc3ccccc3N1O2 | 107% |  | 101% | 116% | 107% | 101% | 109% | 87.8% | 99.5% | 97.5% | 102% | 108% | 110% | 97.8% | 107% | 28.9% | 104% | -50% (active) | 102 | 109 |
| COC(=O)c1cc2cc(-c3ccc(OC)cc3)cnc2[nH]1 | 11% |  | 12.6% | 7.32% (active) | 30.9% | 23.8% | 56.1% | 8.37% (active) | 47% | 51.9% | 34.9% | 38.9% | 44% | -2.35% (active) | 28.1% | 22.8% | 25.2% | 22.3% | 62.5 | 42.4 |
| C[n+]1c(/C=C/c2c(O)ccc3ccccc23)ccc2ccccc21 | 21.6% |  | 17.3% | 25.4% | 36% | 44.6% | 66.6% | 29.4% | 44.8% | 32.4% | 22.2% | 49.1% | 31.6% | 35.1% | 52.9% |  | -65.1% (active) | 10.2% | 49.9 | 41.7 |
| O=C(Nc1ccncc1)C(=O)c1cn(S(=O)(=O)c2ccccc2F)c2ccccc12 | 31.7% | 7.48% (active) | 30.7% | 40.1% | 13.5% | 32.3% | 61.5% |  | 49.2% | 33.8% | 52.9% | 101% | 56.8% | 35.6% | 49.7% | 39.1% | 37% |  |  |  |
| C=C[C@@H]1C[C@@H]2Cc3cc(F)ccc3N1O2 | 104% |  | 99.3% | 102% | 108% | 100% | 115% | 117% | 110% | 102% | 129% | 107% | 106% | 92.5% | 97.8% |  | 104% | -57.7% (active) | 99.7 | 109 |
| C=C[C@@H]1C[C@@H]2Cc3cc(Cl)ccc3N1O2 | 97.7% |  | 89.7% | 94.9% | 102% | 96.5% | 103% | 107% | 90.2% | 94.9% | 101% | 101% | 104% | 88.7% | 85.6% | 26.4% | 92.5% | -61.3% (active) | 93.3 | 113 |
| O=[N+]([O-])c1cc(S(=O)(=O)Oc2ccccc2)ccc1Cl | 40.5% |  | 0.0855% (active) | 25.5% | 6.43% (active) | 65.8% | -18% (active) | 87.5% | 65% | 29.6% | -87.7% (active) | 52.3% | 37.6% | -89.4% (active) | 96.7% | 19.4% | -80.1% (active) | -22.1% (active) | 52.2 | 30.6 |
| Fc1ccc(Nc2nc(NCCNc3ccnc4cc(Cl)ccc34)nc(N3CCOCC3)n2)cc1 | 10.5% | -45.5% (active) | 39% | 38.2% | 43.2% | 47.7% | -98.5% (active) | 50.7% |  | 63.8% | 45.2% | 86.2% | 55.4% | 76.9% | 8.73% (active) | 25.2% | 15.5% | 49.1% |  |  |
| Clc1cc(Cl)cc(-c2ccc(-c3ccc(/C=N/NC4=NCCN4)cc3)s2)c1 | -62.4% (active) | 0.288% (active) | -79% (active) | 35.1% | 88.1% | 68.1% | 97.3% | 101% | 92.6% | 25.9% | 53.6% | 47% | 59% |  | 88% | 14.7% |  |  |  |  |
| Nc1nc(-c2ccccc2)c(CCCOc2ccc(NC(=O)CBr)cc2)c(=O)[nH]1 | 101% |  | 86.4% | 107% | 92.9% | 90.3% | 104% | 101% | 117% | 91.5% | 71% | 102% | 96.2% | 106% | 103% | 96.1% | 20.3% | 29.1% | 94.3 | 91.1 |
| COc1cc(/C=C/C(=O)c2ccc(Nc3ncnc4cc(OC)c(OC)cc34)cc2)cc(OC)c1 | 97.8% |  | 72.3% | 78% | 109% | 99.9% | 114% | 105% | 101% | 91.1% | 94.4% | 104% | 102% | 97.6% | 95.8% | 53.8% | 88.3% | 63.2% | 96.1 | 94.9 |
| CCN(CC)CCCC(C)Nc1c2ccc(Cl)cc2nc2cc(OC)c(OC)cc12 (centres undefined) | -22.4% (active) | -23.8% (active) | 16.2% | 16.5% |  | -38% (active) | -74.7% (active) | 48% | 53.7% | 34.3% | -41% (active) | 2.47% (active) | -76.2% (active) | 9.87% (active) | 54.6% | -8.8% (active) | -53.3% (active) | 15.5% |  |  |
| Cc1ccc(CSC(=N)N)cc1C | 116% | 104% | 111% | 87.7% | 105% | 97.8% | 111% | 125% | 100% | 104% |  | 102% | 107% | 93.4% | 103% |  | 91.9% |  |  |  |
| O=C1c2c(Cl)c(Cl)c(Cl)c(Cl)c2C(=O)C2(Cl)CC=CCC12Cl (centres undefined) | -74.2% (active) | -39.2% (active) | -30.2% (active) | -55.4% (active) |  | 32.6% | -58.8% (active) | -49.4% (active) | 98.7% | 24.4% | 17.9% | -92.5% (active) | -81% (active) | -15.1% (active) | 104% |  | -84.3% (active) |  |  |  |
